Experimental data from PubChem BioAssay (NCI).
Compounds without any hit were thinned out: in the full panel of roughly 83,000, 20% have a hit.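 Activity criterion: percent growth below 10, measured after cells in 96-well plates were exposed to a single compound concentration for 48 hours.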 The source made the active and inactive calls.

Key:
Experiment in all cases: NCI-60 one-dose screen, 48 h (100 = growth as untreated, 0 = no growth, -100 = all killed)
Details in all cases: 10 µM unless noted
HCT-15 colon = tested on: HCT-15 colon
HT29 colon = tested on: HT29 colon
SNB-75 CNS = tested on: SNB-75 CNS
SNB-19 CNS = tested on: SNB-19 CNS
U251 CNS = tested on: U251 CNS
PC-3 prostate = tested on: PC-3 prostate
SK-MEL-5 melanoma = tested on: SK-MEL-5 melanoma
UACC-62 melanoma = tested on: UACC-62 melanoma
SK-MEL-28 melanoma = tested on: SK-MEL-28 melanoma
LOX IMVI melanoma = tested on: LOX IMVI melanoma

Measured: growth

CC1=C(C(=O)n2c3ccccc3c3ccccc32)C(c2cccc([N+](=O)[O-])c2)C(C(=O)n2c3ccccc3c3ccccc32)=C(C)N1
inactive: HCT-15 colon 81.9% | HT29 colon 104% | SNB-75 CNS 82.9% | SNB-19 CNS 95.6% | U251 CNS 89.5% | PC-3 prostate 80.7% | SK-MEL-5 melanoma 93.7% | UACC-62 melanoma 87.6% | SK-MEL-28 melanoma 103%

CCOC(=O)c1c(C)nc2ccccc2c1/C=C/c1ccc(OC)cc1
active: SK-MEL-5 melanoma 2.63%
inactive: HCT-15 colon 66% | HT29 colon 73.5% | SNB-75 CNS 76.2% | SNB-19 CNS 75.9% | U251 CNS 79.8% | PC-3 prostate 60.2% | UACC-62 melanoma 45.7% | LOX IMVI melanoma 68.5% | SK-MEL-28 melanoma 96.2%

COc1cccc2c(N=NC(=O)c3ccc(S(N)(=O)=O)cc3)c(O)[nH]c12
inactive: HCT-15 colon 98.8% | HT29 colon 106% | SNB-75 CNS 95.1% | SNB-19 CNS 97.1% | U251 CNS 101% | PC-3 prostate 99.1% | SK-MEL-5 melanoma 99.4% | UACC-62 melanoma 99.8% | LOX IMVI melanoma 99.5% | SK-MEL-28 melanoma 112%

Nc1c(C(=O)O)cc(Cl)cc1[N+](=O)[O-]
inactive: HCT-15 colon 104% | HT29 colon 97.7% | SNB-75 CNS 89.8% | SNB-19 CNS 112% | U251 CNS 104% | PC-3 prostate 80.8% | SK-MEL-5 melanoma 103% | UACC-62 melanoma 96.4% | LOX IMVI melanoma 100% | SK-MEL-28 melanoma 109%

Clc1nn2c(Cn3cnc4c(NCc5ccccc5)ncnc43)nnc2c2ccccc12
inactive: HCT-15 colon 25.8% | HT29 colon 56.4% | SNB-75 CNS 37.1% | SNB-19 CNS 61.9% | U251 CNS 34.5% | PC-3 prostate 42% | SK-MEL-5 melanoma 58.6% | UACC-62 melanoma 22.4% | SK-MEL-28 melanoma 46%

CN(C)c1ccc(/C=C/C(=O)c2ccc(Nc3nc(Nc4ccc(F)cc4)nc(Nc4ccc(Cl)cc4)n3)cc2)cc1
inactive: HCT-15 colon 57% | HT29 colon 60.7% | SNB-75 CNS 76.9% | SNB-19 CNS 92.7% | U251 CNS 67.9% | PC-3 prostate 57.2% | SK-MEL-5 melanoma 50.2% | UACC-62 melanoma 75.2% | LOX IMVI melanoma 75.6% | SK-MEL-28 melanoma 74.3%

CC(C)c1ccc(NC(=O)Nc2ccc(NC(=O)c3ccccc3N)cc2)cc1
inactive: HCT-15 colon 50.7% | HT29 colon 26.5% | SNB-75 CNS 26.3% | SNB-19 CNS 55.5% | U251 CNS 35.6% | PC-3 prostate 47.6% | SK-MEL-5 melanoma 24.3% | SK-MEL-28 melanoma 39.9%
active: UACC-62 melanoma 3%

O=c1nc(Nc2nc3ccccc3s2)[nH]c(=O)c2ccccc12
inactive: HCT-15 colon 99.2% | HT29 colon 108% | SNB-75 CNS 76.5% | SNB-19 CNS 95.6% | U251 CNS 98.6% | PC-3 prostate 105% | SK-MEL-5 melanoma 99.6% | UACC-62 melanoma 99% | SK-MEL-28 melanoma 110%

O=C(/C=C/c1ccccc1)Nc1ncc(Cc2ccccc2)s1
inactive: HCT-15 colon 14.2% | SNB-19 CNS 42.6% | PC-3 prostate 23.4% | SK-MEL-5 melanoma 30.6% | SK-MEL-28 melanoma 47%
active: HT29 colon 4.97% | SNB-75 CNS -2.19% | U251 CNS 9.07% | UACC-62 melanoma 3.28%

C=CC(=O)N1CCN(c2ccc3cccc(NC(=O)c4cnc(C)cn4)c3n2)CC1
inactive: HCT-15 colon 21.3% | HT29 colon 51.3% | SNB-75 CNS 15.4% | SNB-19 CNS 62.4% | U251 CNS 32.1% | PC-3 prostate 43.5% | SK-MEL-5 melanoma 61.4% | UACC-62 melanoma 26.9% | SK-MEL-28 melanoma 68%

Cc1c2cc[nH]c(=O)c2c(C)c2c1[nH]c1ccc(OC(=O)c3ccccc3)cc12
inactive: HCT-15 colon 27.9% | HT29 colon 34.1% | SNB-75 CNS 39.9% | SNB-19 CNS 45% | U251 CNS 29.2% | PC-3 prostate 35.9% | UACC-62 melanoma 28.5% | SK-MEL-28 melanoma 25.2%
active: SK-MEL-5 melanoma -26.9%

CCn1c2ccc(O)cc2c2c(C)c3c[n+](C(C)C)ccc3c(C)c21
active: SNB-19 CNS 7.71%
inactive: HCT-15 colon 67.7% | HT29 colon 54.8% | SNB-75 CNS 49.8% | U251 CNS 13.5% | PC-3 prostate 61% | SK-MEL-5 melanoma 57.1% | UACC-62 melanoma 15.1% | SK-MEL-28 melanoma 22.8%

Cc1cc(C(=O)Nc2cc(Nc3ncccc3-c3ncnc4nc[nH]c34)ccc2F)cc(C(F)(F)F)c1
inactive: HCT-15 colon 60.1% | HT29 colon 20.8% | SNB-75 CNS 59.4% | SNB-19 CNS 74.4% | U251 CNS 57.3% | PC-3 prostate 72.2% | SK-MEL-5 melanoma 29.2% | SK-MEL-28 melanoma 10.3%
active: UACC-62 melanoma -2.36% | LOX IMVI melanoma 1.22%

N#Cc1nc(-c2ccc(F)cc2)oc1S(=O)(=O)N1CCN(c2ccc(F)cc2)CC1
inactive: HCT-15 colon 14% | HT29 colon 65.9% | SNB-75 CNS 87.6% | SNB-19 CNS 96.9% | U251 CNS 86.7% | PC-3 prostate 92% | SK-MEL-5 melanoma 93.1% | UACC-62 melanoma 90.6% | SK-MEL-28 melanoma 104%

COc1ccc(/C=C/C(=O)c2ccc(Nc3nc(Nc4ccc(F)cc4)nc(Nc4ccc(Cl)cc4)n3)cc2)cc1
inactive: HCT-15 colon 100% | HT29 colon 94.1% | SNB-75 CNS 95.6% | SNB-19 CNS 115% | U251 CNS 111% | PC-3 prostate 81.4% | SK-MEL-5 melanoma 83.6% | LOX IMVI melanoma 102% | SK-MEL-28 melanoma 110%

CCOC(=O)c1cn2ncnc(Oc3ccc(NC(=O)NC4CC4)c(F)c3)c2c1C
inactive: HCT-15 colon 60.4% | HT29 colon 110% | SNB-75 CNS 91.3% | SNB-19 CNS 89.2% | U251 CNS 82.5% | PC-3 prostate 87.7% | SK-MEL-5 melanoma 94.9% | LOX IMVI melanoma 87.7% | SK-MEL-28 melanoma 108%

Cc1c(N2CN3C[C@H](C)N4CN(c5c(C)n(C)n(-c6ccccc6)c5=O)CN5C[C@@H](C)N(C2)C3C54)c(=O)n(-c2ccccc2)n1C (some centres not stated)
inactive: HCT-15 colon 96.4% | HT29 colon 102% | SNB-75 CNS 107% | SNB-19 CNS 101% | U251 CNS 105% | PC-3 prostate 94.2% | SK-MEL-5 melanoma 102% | LOX IMVI melanoma 96% | SK-MEL-28 melanoma 101%

Cn1cc(-c2csc(-c3cn(C(=O)OC(C)(C)C)c4ccccc34)n2)c2ccnc(Cl)c21
inactive: HCT-15 colon 39.1% | HT29 colon 35.4% | SNB-75 CNS 46.8% | SNB-19 CNS 89.1% | U251 CNS 34.1% | PC-3 prostate 40.5% | SK-MEL-5 melanoma 81.4% | LOX IMVI melanoma 52.8% | SK-MEL-28 melanoma 81.2%

CCCCCCC(=O)Nc1ncc(Cc2ccc(C)cc2)s1
active: SNB-75 CNS -0.16%
inactive: HCT-15 colon 35.5% | HT29 colon 15.4% | SNB-19 CNS 44.2% | U251 CNS 39% | PC-3 prostate 41.7% | SK-MEL-5 melanoma 36.9% | UACC-62 melanoma 31.1% | SK-MEL-28 melanoma 66.5%

COc1ccc2cc(Cn3cc[n+](Cc4ccc5ccccc5c4)c3)ccc2c1
inactive: HCT-15 colon 95.7% | SNB-75 CNS 18.9% | SNB-19 CNS 31.6% | U251 CNS 16.1% | PC-3 prostate 19% | LOX IMVI melanoma 28.4% | SK-MEL-28 melanoma 11.7%
active: HT29 colon -33.5% | SK-MEL-5 melanoma -24%

COc1ccc(Cc2nnc(Nc3nc4ccccc4s3)s2)cc1
inactive: HCT-15 colon 92.4% | HT29 colon 110% | SNB-75 CNS 92.2% | SNB-19 CNS 94.2% | U251 CNS 98.2% | PC-3 prostate 108% | SK-MEL-5 melanoma 96.5% | LOX IMVI melanoma 96.4% | SK-MEL-28 melanoma 92.3%

CN(C)c1ccc(C(=NO)c2ccc(N(C)C)cc2)cc1
inactive: HCT-15 colon 24.4% | SNB-75 CNS 53.6% | SNB-19 CNS 46.3% | U251 CNS 28.1% | PC-3 prostate 58% | SK-MEL-5 melanoma 14.5% | LOX IMVI melanoma 43.1% | SK-MEL-28 melanoma 56.3%
active: HT29 colon 5.39%

CCOC(=O)C/C(=N\Nc1cc(=O)[nH]c2ccc(Cl)cc12)C(=O)OCC
inactive: HCT-15 colon 105% | HT29 colon 109% | SNB-75 CNS 96.7% | SNB-19 CNS 94.9% | U251 CNS 107% | PC-3 prostate 88.3% | SK-MEL-5 melanoma 98.7% | LOX IMVI melanoma 95.7% | SK-MEL-28 melanoma 103%

CCOC(=O)Cn1c(=O)c2c3ccccc3n(C)c2n2nnc(-c3ccccc3)c12
inactive: HCT-15 colon 114% | HT29 colon 89.1% | SNB-75 CNS 105% | SNB-19 CNS 115% | U251 CNS 87.8% | PC-3 prostate 76.1% | SK-MEL-5 melanoma 74.1% | LOX IMVI melanoma 86.2% | SK-MEL-28 melanoma 86.6%

C=C(c1ccc(C(=O)O)cn1)c1cc2c(cc1C)C(C)(C)CCC2(C)C
inactive: HCT-15 colon 85.8% | HT29 colon 93.8% | SNB-75 CNS 94% | SNB-19 CNS 99.7% | U251 CNS 75.6% | PC-3 prostate 71.1% | SK-MEL-5 melanoma 70.8% | UACC-62 melanoma 94.3% | SK-MEL-28 melanoma 96.8%

Nc1ncnc2c1c(-c1ccc(Oc3ccccc3)cc1)nn2CC1SSCC1O (configuration not stated)
active: SK-MEL-5 melanoma -42.9% | SK-MEL-28 melanoma 2.15%
inactive: HCT-15 colon 65.3% | HT29 colon 39.2% | SNB-75 CNS 43.5% | SNB-19 CNS 45.5% | U251 CNS 39.7% | PC-3 prostate 61.7% | LOX IMVI melanoma 19.2%

CCOC(=O)c1c2c(n3ccccc13)C(=O)c1ncccc1C2=O
active: U251 CNS 0.0106% | SK-MEL-5 melanoma -17.8% | UACC-62 melanoma -25.8%
inactive: HCT-15 colon 22.4% | HT29 colon 47.6% | SNB-75 CNS 34.3% | SNB-19 CNS 16.5% | PC-3 prostate 19.9% | SK-MEL-28 melanoma 28.9%

CCOC(=O)c1c(C)nn(CC(O)c2ccccc2)c1NC(=O)Nc1cccc(F)c1 (configuration not stated)
inactive: HCT-15 colon 85.2% | HT29 colon 96% | SNB-75 CNS 77.3% | SNB-19 CNS 94.8% | U251 CNS 93.4% | PC-3 prostate 76.8% | SK-MEL-5 melanoma 94.7% | LOX IMVI melanoma 95% | SK-MEL-28 melanoma 104%
